{
  "source": "PubChem BioAssay AID1159580",
  "about": "(chemical genetic matrix, 2015)",
  "assay": "chemical genetic growth profiling, strain panel (AID 1159580);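 further: tested at 20 µM; growth read once vehicle control cultures reached saturation at 30 °C; 1 = growth at the plate median or of vehicle wells; lower values mean less growth of the strain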",
  "settings": "S. cerevisiae deletion strains, growth OD",
  "note": "Out of some 5,500 compounds screened, about 2,000 (36%) were called active. Not shown: some 18% with an inconclusive outcome. Some of the results follow. A number with no mark means an inactive call. No stated cut-off is given here; in the data, active means normalized growth mostly below about 0.91 (no sharp cut-off); inconclusive means no clear call, values can overlap the other calls; inactive means mostly above about 0.92.",
  "data": [
    {"compound": "CCCCCC(=O)Cc1cc(O)cc(O)c1C(=O)Oc1cc(CC(=O)CCCCC)c(C(=O)O)c(OC)c1", "values": [
      {"measurement": "normalized growth", "setting": "locus YAL021C, strain ccr4, active compounds read low", "result": "0.892 (active)"},
      {"measurement": "normalized growth", "setting": "locus YAL026C, strain drs2, active compounds read low", "result": "0.86 (active)"},
      {"measurement": "normalized growth", "setting": "locus YAL030W, strain snc1, active compounds read low", "result": 0.934},
      {"measurement": "normalized growth", "setting": "locus YBL061C, strain skt5, active compounds read low", "result": 0.925},
      {"measurement": "normalized growth", "setting": "locus YBR009C, strain hhf1, active compounds read low", "result": "0.881 (active)"},
      {"measurement": "normalized growth", "setting": "locus YBR023C, strain chs3, active compounds read low", "result": "0.907 (active)"},
      {"measurement": "normalized growth", "setting": "locus YBR171W, strain sec66, active compounds read low", "result": "0.858 (active)"},
      {"measurement": "normalized growth", "setting": "locus YBR231C, strain swc5, active compounds read low", "result": 0.927},
      {"measurement": "normalized growth", "setting": "locus YBR279W, strain paf1, active compounds read low", "result": 0.943},
      {"measurement": "normalized growth", "setting": "locus YCL011C, strain gbp2, active compounds read low", "result": 0.933},
      {"measurement": "normalized growth", "setting": "locus YCL016C, strain dcc1, active compounds read low", "result": 0.943},
      {"measurement": "normalized growth", "setting": "locus YCL069W, strain vba3, active compounds read low", "result": 0.929},
      {"measurement": "normalized growth", "setting": "locus YCR088W, strain abp1, active compounds read low", "result": 0.934},
      {"measurement": "normalized growth", "setting": "locus YDL005C, strain med2, active compounds read low", "result": 0.954},
      {"measurement": "normalized growth", "setting": "locus YDL040C, strain nat1, active compounds read low", "result": 0.939},
      {"measurement": "normalized growth", "setting": "locus YDR001C, strain nth1, active compounds read low", "result": 0.936},
      {"measurement": "normalized growth", "setting": "locus YDR069C, strain doa4, active compounds read low", "result": 0.95},
      {"measurement": "normalized growth", "setting": "locus YDR137W, strain rgp1, active compounds read low", "result": "0.412 (active)"},
      {"measurement": "normalized growth", "setting": "locus YDR159W, strain sac3, active compounds read low", "result": "0.771 (active)"},
      {"measurement": "normalized growth", "setting": "locus YDR195W, strain ref2", "result": 0.863},
      {"measurement": "normalized growth", "setting": "locus YDR297W, strain sur2, active compounds read low", "result": 0.927},
      {"measurement": "normalized growth", "setting": "locus YDR334W, strain swr1, active compounds read low", "result": 0.917},
      {"measurement": "normalized growth", "setting": "locus YDR335W, strain msn5, active compounds read low", "result": "0.894 (active)"},
      {"measurement": "normalized growth", "setting": "locus YDR392W, strain spt3, active compounds read low", "result": "0.404 (active)"},
      {"measurement": "normalized growth", "setting": "locus YEL003W, strain gim4, active compounds read low", "result": 0.919},
      {"measurement": "normalized growth", "setting": "locus YEL037C, strain rad23, active compounds read low", "result": 0.941},
      {"measurement": "normalized growth", "setting": "locus YEL061C, strain CIN8 (second series), active compounds read low", "result": 0.946},
      {"measurement": "normalized growth", "setting": "locus YER015W, strain faa2, active compounds read low", "result": 0.947},
      {"measurement": "normalized growth", "setting": "locus YER016W, strain bim1, active compounds read low", "result": "0.913 (active)"},
      {"measurement": "normalized growth", "setting": "locus YER111C, strain swi4, active compounds read low", "result": 0.941},
      {"measurement": "normalized growth", "setting": "locus YER155C, strain BEM2 (second series), active compounds read low", "result": "0.639 (active)"},
      {"measurement": "normalized growth", "setting": "locus YFR010W, strain ubp6, active compounds read low", "result": 0.933},
      {"measurement": "normalized growth", "setting": "locus YGL167C, strain pmr1, active compounds read low", "result": "0.89 (active)"},
      {"measurement": "normalized growth", "setting": "locus YGL173C, strain kem1, active compounds read low", "result": "0.851 (active)"},
      {"measurement": "normalized growth", "setting": "locus YGL227W, strain vid30, active compounds read low", "result": 0.937},
      {"measurement": "normalized growth", "setting": "locus YGL240W, strain doc1, active compounds read low", "result": "0.77 (active)"},
      {"measurement": "normalized growth", "setting": "locus YGL253W, strain hxk2, active compounds read low", "result": "0.855 (active)"},
      {"measurement": "normalized growth", "setting": "locus YHR013C, strain ard1, active compounds read low", "result": "1.18 [resistant] (active)"},
      {"measurement": "normalized growth", "setting": "locus YHR027C, strain rpn1, active compounds read low", "result": "0.919 (active)"},
      {"measurement": "normalized growth", "setting": "locus YHR030C, strain SLT2, active compounds read low", "result": 1.01},
      {"measurement": "normalized growth", "setting": "locus YHR079C, strain IRE1, active compounds read low", "result": 0.981},
      {"measurement": "normalized growth", "setting": "locus YHR142W, strain chs7, active compounds read low", "result": "0.818 (active)"},
      {"measurement": "normalized growth", "setting": "locus YJL092W, strain hpr5, active compounds read low", "result": 0.943},
      {"measurement": "normalized growth", "setting": "locus YJL095W, strain BCK1 (second series), active compounds read low", "result": "0.694 (active)"},
      {"measurement": "normalized growth", "setting": "locus YJL095W, strain BCK1, active compounds read low", "result": 0.99},
      {"measurement": "normalized growth", "setting": "locus YJL115W, strain asf1, active compounds read low", "result": 0.922},
      {"measurement": "normalized growth", "setting": "locus YJL129C, strain trk1, active compounds read low", "result": "0.632 (active)"},
      {"measurement": "normalized growth", "setting": "locus YJL154C, strain vps35, active compounds read low", "result": 0.935},
      {"measurement": "normalized growth", "setting": "locus YJL164C, strain tpk1, active compounds read low", "result": "0.899 (active)"},
      {"measurement": "normalized growth", "setting": "locus YJL166W, strain qcr8, active compounds read low", "result": "0.871 (active)"},
      {"measurement": "normalized growth", "setting": "locus YJL187C, strain SWE1, active compounds read low", "result": "0.909 (active)"},
      {"measurement": "normalized growth", "setting": "locus YJR066W, strain TOR1, active compounds read low", "result": 0.939},
      {"measurement": "normalized growth", "setting": "locus YKL160W, strain elf1, active compounds read low", "result": 0.916},
      {"measurement": "normalized growth", "setting": "locus YKR026C, strain gcn3, active compounds read low", "result": 0.933},
      {"measurement": "normalized growth", "setting": "locus YKR091W, strain srl3, active compounds read low", "result": "0.922 (active)"},
      {"measurement": "normalized growth", "setting": "locus YLL001W, strain dnm1, active compounds read low", "result": 0.941},
      {"measurement": "normalized growth", "setting": "locus YLL026W, active compounds read low", "result": 0.935},
      {"measurement": "normalized growth", "setting": "locus YLL041C, strain sdh2, active compounds read low", "result": "0.927 (active)"},
      {"measurement": "normalized growth", "setting": "locus YLR027C, strain aat2, active compounds read low", "result": "0.922 (active)"},
      {"measurement": "normalized growth", "setting": "locus YLR113W, strain HOG1, active compounds read low", "result": 0.983},
      {"measurement": "normalized growth", "setting": "locus YLR221C, strain rsa3, active compounds read low", "result": "0.859 (active)"},
      {"measurement": "normalized growth", "setting": "locus YLR258W, strain gsy2, active compounds read low", "result": 0.919},
      {"measurement": "normalized growth", "setting": "locus YLR262C, strain YPT6 (second series), active compounds read low", "result": "0.409 (active)"},
      {"measurement": "normalized growth", "setting": "locus YLR320W, strain mms22, active compounds read low", "result": "0.826 (active)"},
      {"measurement": "normalized growth", "setting": "locus YLR342W, strain FKS1, active compounds read low", "result": "0.901 (active)"},
      {"measurement": "normalized growth", "setting": "locus YLR357W, strain rsc2, active compounds read low", "result": 0.866},
      {"measurement": "normalized growth", "setting": "locus YLR370C, strain arc18, active compounds read low", "result": 0.925},
      {"measurement": "normalized growth", "setting": "locus YLR384C, strain iki3, active compounds read low", "result": 0.945},
      {"measurement": "normalized growth", "setting": "locus YML120C, strain ndi1, active compounds read low", "result": "0.898 (active)"},
      {"measurement": "normalized growth", "setting": "locus YMR058W, strain fet3, active compounds read low", "result": "0.883 (active)"},
      {"measurement": "normalized growth", "setting": "locus YMR125W, strain sto1, active compounds read low", "result": 0.909},
      {"measurement": "normalized growth", "setting": "locus YMR129W, active compounds read low", "result": "0.918 (active)"},
      {"measurement": "normalized growth", "setting": "locus YMR205C, strain PFK2, active compounds read low", "result": "0.783 (active)"},
      {"measurement": "normalized growth", "setting": "locus YMR231W, strain pep5, active compounds read low", "result": 0.929},
      {"measurement": "normalized growth", "setting": "locus YNL071W, strain lat1, active compounds read low", "result": "0.888 (active)"},
      {"measurement": "normalized growth", "setting": "locus YNL183C, strain NPR1, active compounds read low", "result": 0.946},
      {"measurement": "normalized growth", "setting": "locus YNL209W, strain ssb2, active compounds read low", "result": 0.948},
      {"measurement": "normalized growth", "setting": "locus YNL248C, strain rpa49, active compounds read low", "result": 0.903},
      {"measurement": "normalized growth", "setting": "locus YNL322C, strain KRE1 (second series), active compounds read low", "result": 0.919},
      {"measurement": "normalized growth", "setting": "locus YNR049C, strain mso1, active compounds read low", "result": 0.95},
      {"measurement": "normalized growth", "setting": "locus YOR001W, strain rrp6, active compounds read low", "result": "0.882 (active)"},
      {"measurement": "normalized growth", "setting": "locus YOR070C, strain gyp1, active compounds read low", "result": "0.918 (active)"},
      {"measurement": "normalized growth", "setting": "locus YOR080W, strain dia2, active compounds read low", "result": 0.938},
      {"measurement": "normalized growth", "setting": "locus YOR083W, strain WHI5, active compounds read low", "result": 0.898},
      {"measurement": "normalized growth", "setting": "locus YOR106W, strain vam3, active compounds read low", "result": 0.897},
      {"measurement": "normalized growth", "setting": "locus YOR231W, strain MKK1, active compounds read low", "result": 0.994},
      {"measurement": "normalized growth", "setting": "locus YOR265W, strain rbl2, active compounds read low", "result": "0.925 (active)"},
      {"measurement": "normalized growth", "setting": "locus YOR270C, strain vph1, active compounds read low", "result": "0.607 (active)"},
      {"measurement": "normalized growth", "setting": "locus YOR290C, strain snf2, active compounds read low", "result": 0.925},
      {"measurement": "normalized growth", "setting": "locus YPL051W, strain arl3, active compounds read low", "result": "0.853 (active)"},
      {"measurement": "normalized growth", "setting": "locus YPL078C, strain atp4, active compounds read low", "result": "0.862 (active)"},
      {"measurement": "normalized growth", "setting": "locus YPL106C, strain sse1, active compounds read low", "result": "0.812 (active)"},
      {"measurement": "normalized growth", "setting": "locus YPL240C, strain hsp82, active compounds read low", "result": "0.912 (active)"},
      {"measurement": "normalized growth", "setting": "locus YPL256C, strain CLN2, active compounds read low", "result": 0.989}
    ]}
  ]
}
